Screening results as filed in PubChem BioAssay.
The sample as a whole holds a higher share of hits than the screen did.
ARNT-TACC3 inh = disruptors of ARNT/TACC3 protein interaction, primary screen, biochemical, AlphaScreen, single concentration. Transforming acidic coiled-coil-containing protein 3 (Homo sapiens), Q9Y6A5. AlphaScreen His-ARNT PAS-B/GST-TACC3 binding, luminescence; TACC3 fragment carries E629A point mutation. inhibition, % at 9.99 µM. 390,000 tested, 0.66% active;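 active = mean inhibition of replicates at least 50% and at least half of replicates each reaching 50%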;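 also: 0% = complete ARNT plus TACC3 wells and 100% = ARNT alone without TACC3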
ERp5 inh = inhibitors of ERp5-driven insulin aggregation, primary screen, biochemical, turbidity, absorbance 650 nm, single point. 90 min. inhibition, % at 9.99 µM. 350,000 tested, 0.05% active. AID 651711, 2012;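 active = mean replicate inhibition above about 25%, with every replicate also reaching it, limit read from the data, passing the limit was not always enough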
ALR H2O2 inh = inhibitors of human ALR sulfhydryl oxidase, primary screen, biochemical, H2O2 detection, HRP-luminol luminescence, single point | inhibition, % (test concentration not listed) | purified ALR, DTT oxidation | 290,000 tested, 3.8% active;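 active = mean replicate inhibition above about 79%, with every replicate also reaching it, limit read from the data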
PglD DTNB = C. jejuni PglD acetyltransferase inhibitors, primary screen, biochemical, DTNB colorimetric, single point | UDP-N-acetylbacillosamine N-acetyltransferase PglD (Campylobacter jejuni) | purified PglD enzyme, DTNB colorimetric CoA detection | inhibition, % at 12.5 µM | 360,000 tested, 0.098% active; in the data active = inhibition above about 16%, passing the limit was not always enough
NRP1-CendR mod = modulators of CendR peptide binding to NRP-1, primary screen, biochemical, fluorescence polarization, uHTS. 360,000 tested, 0.85% active. Neuropilin-1 (Homo sapiens), O14786. inhibition, % at 25 µM. FAM-RPARPAR peptide binding to NRP-1;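 active = inhibition or corrected inhibition above about 18%, plus a signal ratio from 0.5 to 1.5, limit read from the data, passing the limit was not always enough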
Target sequence (O14786 whole entry, looked up): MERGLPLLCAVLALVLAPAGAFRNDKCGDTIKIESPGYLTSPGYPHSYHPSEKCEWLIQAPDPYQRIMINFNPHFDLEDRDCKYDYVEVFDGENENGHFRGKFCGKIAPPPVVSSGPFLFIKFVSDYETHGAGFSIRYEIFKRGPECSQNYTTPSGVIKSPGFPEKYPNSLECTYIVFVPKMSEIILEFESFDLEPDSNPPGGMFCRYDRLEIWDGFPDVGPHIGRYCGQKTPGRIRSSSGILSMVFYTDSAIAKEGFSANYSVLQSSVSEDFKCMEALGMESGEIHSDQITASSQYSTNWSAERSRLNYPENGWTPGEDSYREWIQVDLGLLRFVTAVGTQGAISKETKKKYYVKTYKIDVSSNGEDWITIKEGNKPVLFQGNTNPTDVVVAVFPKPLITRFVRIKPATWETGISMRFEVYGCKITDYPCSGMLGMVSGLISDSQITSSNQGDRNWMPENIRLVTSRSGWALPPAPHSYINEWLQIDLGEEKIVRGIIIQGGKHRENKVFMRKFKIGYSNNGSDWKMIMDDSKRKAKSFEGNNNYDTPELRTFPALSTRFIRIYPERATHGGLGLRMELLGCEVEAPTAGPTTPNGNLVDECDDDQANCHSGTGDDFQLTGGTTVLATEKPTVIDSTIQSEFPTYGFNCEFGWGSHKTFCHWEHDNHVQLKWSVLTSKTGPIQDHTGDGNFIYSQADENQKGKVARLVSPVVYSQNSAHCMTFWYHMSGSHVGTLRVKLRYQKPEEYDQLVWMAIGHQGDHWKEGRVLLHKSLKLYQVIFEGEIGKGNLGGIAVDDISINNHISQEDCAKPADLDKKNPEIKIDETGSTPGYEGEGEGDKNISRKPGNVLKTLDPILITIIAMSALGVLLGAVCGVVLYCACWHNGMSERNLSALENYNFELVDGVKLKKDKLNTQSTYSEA
PDI inh = inhibitors of human PDI, primary screen, biochemical, turbidity, single point, plate reader. inhibition, % at 10 µM. 350,000 tested, 0.052% active. PDI insulin aggregation turbidity, A650, 90 min. Protein disulfide-isomerase (Homo sapiens), P07237;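 active = mean inhibition across replicates of 30% or more, whatever share of single replicates reach that level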
Numbers without * were called inactive.

Results for COc1ccc(N2CCN(C(=O)CCS(=O)(=O)c3ccc(OC)cc3)CC2)cc1 ?
ARNT-TACC3 inh: 1; ERp5 inh: -2; ALR H2O2 inh: 79*; NRP1-CendR mod: 15; PDI inh: 3

How did O=c1c2ccccc2nc2c3ccccc3c(NCc3ccco3)nn12 do in these assays?
ARNT-TACC3 inh: 6; ALR H2O2 inh: 91*; PglD DTNB: 4; NRP1-CendR mod: -5; PDI inh: 4

What do the screens show for `O=C(NCc1ccccc1)c1cccc(S(=O)(=O)N2CCCCC2)c1`?
ARNT-TACC3 inh: 4; ERp5 inh: -4; ALR H2O2 inh: 36; PglD DTNB: 1; NRP1-CendR mod: 31*; PDI inh: 0

Results for C[C@H](CO)N1C[C@H](C)[C@H](CN(C)Cc2ccc(O)cc2)OCc2cnnn2CCCC1=O ?
ARNT-TACC3 inh: 1; ERp5 inh: -2; PglD DTNB: -2

What do the screens show for `CCN(CC)C(=O)Cn1cc(S(=O)(=O)CC(=O)NCCc2ccccc2)c2ccccc21`?
ARNT-TACC3 inh: 3; ERp5 inh: 4; ALR H2O2 inh: -12; PglD DTNB: 0; NRP1-CendR mod: 10; PDI inh: -1

Results for CC1CCCN(C(=O)CSCC(=O)Nc2nc(-c3cccs3)cs2)C1 (stereo unspecified) ?
ARNT-TACC3 inh: -6; ERp5 inh: -7; ALR H2O2 inh: 6; PglD DTNB: 2; NRP1-CendR mod: -12

What do the screens show for `COC(=O)c1c(SCc2ccc(C#N)cc2)nc(=O)[nH]c1C`?
ARNT-TACC3 inh: -2; ERp5 inh: -2; ALR H2O2 inh: 44; NRP1-CendR mod: 0; PDI inh: -10

How did CN(C)c1cccc(C(=O)NCc2ccccc2Cl)c1 do in these assays?
ARNT-TACC3 inh: -3; ERp5 inh: -1; ALR H2O2 inh: 11; NRP1-CendR mod: 13; PDI inh: 8

How did O=C(NNC(=S)Nc1ccccc1)c1ccc(O)cc1 do in these assays?
ARNT-TACC3 inh: 2; ERp5 inh: -2; ALR H2O2 inh: 99*; NRP1-CendR mod: -2; PDI inh: 7

Results for Cc1nc2ccc(S(=O)(=O)NC(C(=O)Nc3nc4ccc(Cl)cc4s3)C(C)C)cc2s1 (stereo unspecified) ?
ARNT-TACC3 inh: -7; ERp5 inh: 1; ALR H2O2 inh: 9; PglD DTNB: -2; NRP1-CendR mod: 10; PDI inh: -3

Results for Cc1ccc2nc3c(c(Nc4cccc(O)c4)c2c1)CCC3 ?
ARNT-TACC3 inh: 8; ERp5 inh: 0; ALR H2O2 inh: 98*; PglD DTNB: -2; NRP1-CendR mod: -9; PDI inh: 1

How did COc1cccc(NC(=O)N2CC(=O)N3[C@H](C2)[C@H](c2ccc(C4=CCCCC4)cc2)[C@@H]3CO)c1 do in these assays?
ERp5 inh: -1

How did CCc1cc(-c2[nH]ncc2-c2ccc3c(c2)OCO3)c(O)cc1O do in these assays?
ARNT-TACC3 inh: 27; ALR H2O2 inh: 12; PglD DTNB: -2; NRP1-CendR mod: -11; PDI inh: -3

Results for C[C@H](CO)N1C[C@H](C)[C@H](CN(C)C(=O)Nc2ccc(F)cc2)Oc2ccc(NC(=O)c3ccncc3)cc2C1=O ?
ARNT-TACC3 inh: -9; ERp5 inh: 6; PglD DTNB: 3

How did C[C@@H]1CN([C@H](C)CO)C(=O)CCCn2nncc2CO[C@@H]1CN(C)C(=O)Nc1cccc(Oc2ccccn2)c1 do in these assays?
ARNT-TACC3 inh: -3; ERp5 inh: 3; PglD DTNB: 3

How did C/C(=N\N(Cc1ccccc1)c1ccccc1)c1ccncc1 do in these assays?
ARNT-TACC3 inh: -5; ERp5 inh: 0; ALR H2O2 inh: 99*; NRP1-CendR mod: 10; PDI inh: -1

How did COc1ccc(N2C(=O)CSC2c2ccccc2[N+](=O)[O-])cc1 (stereo unspecified) do in these assays?
ARNT-TACC3 inh: -4; ERp5 inh: 6; ALR H2O2 inh: 99*; NRP1-CendR mod: 0; PDI inh: 2

What do the screens show for `CN(C)/C=C/C(=O)c1ccc(Br)s1`?
ARNT-TACC3 inh: 11; ERp5 inh: -2; ALR H2O2 inh: 92*; PglD DTNB: 4; NRP1-CendR mod: -4; PDI inh: 4

How did CC(=O)c1ccc(N2CCN(C(=O)C3CCC3)CC2)cc1 do in these assays?
ARNT-TACC3 inh: 2; PglD DTNB: 1; NRP1-CendR mod: -2; PDI inh: -3

Results for O=C(NCCCN1CCCC1)c1ccc2c(c1)N(Cc1ccccc1)CCS2 ?
ARNT-TACC3 inh: 6; ERp5 inh: -3; ALR H2O2 inh: 99*; PglD DTNB: 3; NRP1-CendR mod: -12; PDI inh: -1

How did CN1C(=O)SC(Nc2cccc3ccccc23)C1=O (stereo unspecified) do in these assays?
ARNT-TACC3 inh: -9; ALR H2O2 inh: 90*; PglD DTNB: 7; NRP1-CendR mod: 5; PDI inh: 8

What do the screens show for `Cc1ccc2c(c1)c1c(n2CC(O)Cn2ccnc2C)C(=O)CCC1` (stereo unspecified)?
ARNT-TACC3 inh: 1; ALR H2O2 inh: -2; NRP1-CendR mod: -14; PDI inh: 5

How did CN(CC(=O)N1CCN(c2cccc(Cl)c2)CC1)S(=O)(=O)c1cnc[nH]1 do in these assays?
ARNT-TACC3 inh: -5; ALR H2O2 inh: 6; NRP1-CendR mod: -4; PDI inh: 6

What do the screens show for `CC1CN(c2nc(-c3ccc(Br)cc3)nnc2-c2ccccc2)CC(C)N1` (stereo unspecified)?
ARNT-TACC3 inh: 2; ALR H2O2 inh: 97*; PglD DTNB: 5; NRP1-CendR mod: 1; PDI inh: 11

Results for COC(=O)CCS(=O)(=O)c1nc(-c2ccccc2)cc(C(F)(F)F)n1 ?
ARNT-TACC3 inh: 0; ALR H2O2 inh: 98*; NRP1-CendR mod: 3; PDI inh: 1

Results for O=C(Nc1nc(NC(=O)c2ccco2)n(-c2ccccc2)n1)c1ccccc1 ?
ARNT-TACC3 inh: 56*; ALR H2O2 inh: -5; PglD DTNB: 1; NRP1-CendR mod: 14; PDI inh: -3

Results for COc1cc(C(=O)Nc2c(C(=O)O)[nH]c3ccc(C)cc23)cc(OC)c1OC ?
ARNT-TACC3 inh: 6; ERp5 inh: 1; ALR H2O2 inh: 96*; PglD DTNB: -3; NRP1-CendR mod: -10; PDI inh: -1
